# Experimental data reported in PubChem BioAssay AID1851 (National Center for Advancing Translational Sciences (NCATS), 2009).
# Where “and” joins values, the source holds several entries; their conditions need not be identical. Equal values may be shown once. In all, about 16,000 compounds went through this assay and about 2,600 (16%) were called active. Roughly 20% stayed inconclusive and do not appear here. Calls follow the shape of the dose curve; as a rule, active = well fitted curve in the direction sought with a large enough effect; inconclusive = small, poorly fitted or top-dose-only effect, or effect the other way; inactive = no such curve, though single readings can be large or run the other way. Not all results are given here.
# Target: Cytochrome P450 2D6 (Homo sapiens) (UniProt P10635)
# Experiment: Cytochrome panel assay with activity outcomes
# Conditions: recombinant CYP, pro-luciferin dealkylation, luminescence, p450-cyp2d6; series mostly up to 57.1 µM; activity, negative = inhibition: at the top concentration
# % is scaled to controls: 0 for no effect and ±100 for the full control effect.
# Sequence of Cytochrome P450 2D6 (Homo sapiens) (P10635 whole entry, looked up): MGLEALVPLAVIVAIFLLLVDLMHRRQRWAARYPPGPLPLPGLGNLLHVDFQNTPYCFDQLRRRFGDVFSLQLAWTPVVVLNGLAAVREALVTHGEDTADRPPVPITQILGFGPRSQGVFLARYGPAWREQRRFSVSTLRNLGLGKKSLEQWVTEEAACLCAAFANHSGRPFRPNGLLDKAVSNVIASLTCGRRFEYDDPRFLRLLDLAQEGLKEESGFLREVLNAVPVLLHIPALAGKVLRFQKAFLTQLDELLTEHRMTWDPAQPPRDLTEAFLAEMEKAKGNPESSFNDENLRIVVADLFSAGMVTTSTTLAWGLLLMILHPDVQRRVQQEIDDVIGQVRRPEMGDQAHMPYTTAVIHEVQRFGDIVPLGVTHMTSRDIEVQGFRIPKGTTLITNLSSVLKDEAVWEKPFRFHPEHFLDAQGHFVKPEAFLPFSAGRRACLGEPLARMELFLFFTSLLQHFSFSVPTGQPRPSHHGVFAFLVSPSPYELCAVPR
SMILES,"activity, negative = inhibition",AC50
COc1cccc(CN2CCN(Cc3cc(OC)c(OC)cc3[N+](=O)[O-])CC2)c1,–,0.224 µM (active)
COc1ccc(/C=C(/NC(C)=O)C(=O)O)cc1,-28.3% (inactive),–
COc1ccc(-c2nn(-c3ccccc3)cc2/C=N/NC(=O)c2ccc3c(c2)OCO3)cc1,-26.4% (inactive),–
Cc1ccc(NC(=O)CCC(=O)NNC(=O)c2ccco2)cc1C,-9.64% (inactive),–
CCOC(=O)c1cc(-c2ccccc2)sc1NC(=O)c1ccc(OC)cc1,-3.83% (inactive),–
Cc1ccc(C(=O)Oc2cc(C)n(C)c(=O)c2)cc1,-3.57% (inactive),–
CC(=O)OCC1=C(C(=O)O)N2C(=O)[C@@H](NC(=O)CSc3ccncc3)[C@@H]2SC1,-9.3% [at 25.6 µM] (inactive),–
O=C1C(=O)c2ccccc2C(O)=C1C(CCc1ccccc1)C1=C(O)c2ccccc2C(=O)C1=O,-9.56% [at 11.4 µM] (inactive),–
CCN(CC)C(=O)CSc1nnc(CNc2ccc(F)cc2)o1,16.3% (inactive),–
CCOc1ccccc1NC(=O)CCC(=O)O,3.08% (inactive),–
COc1cccc(-c2nnc3n2N=C(C(C)(C)C)CS3)c1,-19% (inactive),–
COc1c(O)ccc2c1CN1CCc3cc4c(cc3[C@@H]1C2)OCO4,–,0.158 µM (active)
COc1ccc(Oc2c(Cl)cnn(-c3ccccc3)c2=O)cc1,-3.24% (inactive),–
COc1ccc2cc3cc(C(=O)NCCCN4CCOCC4)oc3nc2c1,-4.17% (inactive),–
COCCCN1C(=O)C(=O)/C(=C(/O)c2ccc(OC(C)C)c(C)c2)C1c1ccncc1 (centres undefined),5.89% (inactive),–
COC(=O)Cn1c(CN(Cc2ccccc2)Cc2ccccc2)nc2c1c(=O)[nH]c(=O)n2C,-9.02% (inactive),–
COc1ncc2nc(-c3cccs3)c(=O)n(C)c2n1,-1.28% (inactive),–
CO[C@H]1[C@@H](OC(N)=O)[C@H](O)[C@@H](Oc2ccc3c(O)c(NC(=O)c4ccc(O)c(CC=C(C)C)c4)c(=O)oc3c2C)OC1(C)C,-8.34% [at 25.6 µM] (inactive),–
COCCNC(=O)c1cc(-c2cccc(OC)c2)on1,-14.9% (inactive),–
O=C(CCCNS(=O)(=O)c1cccc2nsnc12)NCCc1ccccc1,–,14.1 µM (active)
OCCN=c1cc(-c2ccccc2)oc2ccc(Cl)cc12,–,6.31 µM (active)
COc1ccc(CNc2ncncc2-c2ccc(N(C)C)cc2)c(OC)c1,–,10 µM (active)
N#C/C(=C/c1ccc(N2CCCC2)c([N+](=O)[O-])c1)c1nc2ccccc2[nH]1,–,0.2 µM (active)

SMILES,"activity, negative = inhibition",AC50
O=C(O)C[C@H](Cc1ccccc1)C(=O)O,6.15% [at 11.4 µM] (inactive),–
COc1cc(CNCCc2ccccc2)ccc1OCC(=O)NC(C)(C)C,–,3.16 µM (active)
Cc1ccc(C)c(Nc2nc3nonc3nc2N2CCOCC2)c1,-9.71% (inactive),–
Cc1nc2ccc(NC(=O)Nc3ccnc4cccnc34)cc2o1,–,10 µM (active)
CC(C)=C1C(=O)NN(c2ccc(F)c(Cl)c2)C1=O,14.5% (inactive),–
CCOC(=O)Cc1cc(=O)n2[nH]c(C)c(C#N)c2n1,-21% (inactive),–
C#CCSc1nncn1C(=O)/C=C/c1ccccc1,-12.3% (inactive),–
COC(=O)N1CCC[C@@]2(CCN(C(=O)Nc3ccc(OC)cc3)C2)C1,-5.4% (inactive),–
CCOC(=O)C1CCCN(C(=O)/C=C/c2cccc([N+](=O)[O-])c2)C1 (centres undefined),-18.6% (inactive),–
Cn1c(=O)c2c(ncn2CCO)n(C)c1=O,-0.742% [at 25.6 µM] (inactive),–
Cc1ccc(/C=N\Nc2nc3ccc(Cl)cc3[nH]2)o1,–,3.55 µM (active)
CCn1nnnc1SCC(=O)c1ccc2c(c1)OCCO2,-25.7% (inactive),–
COC(=O)C/C=C\[C@@H](C)[C@@H](/C=N\O[C@@H](C)c1cn([C@H](CO)Cc2ccccc2)nn1)NS(=O)(=O)c1ccc(C)cc1,-17.6% [at 11.4 µM] (inactive),–
CCS(=O)(=O)NCCc1cc2ccc(C)cc2[nH]c1=O,7.85% (inactive),–
CN(CCO)Cc1ncccc1O,-1.69% [at 11.4 µM] (inactive),–
N=c1sc2ccccc2n1CCS (tested in a mixture with another compound),–,0.316 µM (active)
COc1cc2cc3c(N)c(C(=O)Nc4sc(C)c(C)c4C#N)sc3nc2cc1OC,-0.0904% (inactive),–
O=C(Nc1cccc(-c2cnc3ccccc3n2)c1)c1ccc(Cl)cc1,-4.08% (inactive),–
O=C(Nc1ccccc1[N+](=O)[O-])C1C(c2ccccc2)=C1c1ccccc1,15.3% (inactive),–
CC(=O)C[C@H](O)[C@@H](NC(=O)OC(C)(C)C)C(C)C,-3.21% [at 11.4 µM] (inactive),–
Cc1ccc(C2NC(c3ccc(C)cc3)C(C)C(=NO)C2C)cc1 (centres undefined),–,0.562 µM (active)
CCn1c(SCc2ccc(C)cc2)nnc1-c1nn(-c2ccccc2)ccc1=O,-12.7% (inactive),–
COCCn1c(=O)c(-c2cccc(C#N)c2)nc2cnc(N3CCN(C)CC3)nc21,4.11% (inactive),–

SMILES,"activity, negative = inhibition",AC50
CC(C)N=C(Nc1ccc(Cl)cc1)c1cccnc1,-0.649% (inactive),–
COC(=O)c1cc(C(=O)c2cccc(Cl)c2Cl)cn1C,-19.6% (inactive),–
O=C(C/C=N/OCc1ccc(F)cc1Cl)c1cnc(-c2ccccc2)s1,10.7% (inactive),–
CN1Cc2c(C(=O)OC(C)(C)C)ncn2-c2ccsc2C1=O,-3.58% (inactive),–
CC1CCCC(NC(=O)CCn2c(=O)oc3ccccc32)C1C (centres undefined),-7.45% (inactive),–
O=c1cnc2cncnc2n1Cc1ccccc1,-8.52% (inactive),–
COC(=O)[C@@H]1[C@@H]2C[C@H]3c4[nH]c5ccccc5c4CCN3C[C@@H]2CC[C@@H]1OS(=O)(=O)O,-18.5% [at 11.4 µM] (inactive),–
Cc1c(OC(=O)c2ccc([N+](=O)[O-])cc2)c2c(c[n+]1C)COC(C)(C)OC2,8.33% (inactive),–
CSc1nc(N)nc(-c2cccs2)c1C#N,-25.1% (inactive),–
FC(F)(F)c1ccccc1-c1ccc2ncnc(NCc3cccs3)c2c1,–,10 µM (active)
Cc1ccc(S(=O)(=O)CC#CCOC(=O)c2ccc([N+](=O)[O-])cc2)cc1,–,12.6 µM (active)
CS(=O)(=O)N1CCC2(CC1)CN(c1cccc(-c3ccccc3)c1)C2,-0.816% (inactive),–
O=C(N[C@@H](c1ccccc1)[C@@H]1C[C@H]1C(=O)O)OCc1ccccc1,9.66% (inactive),–
CCCCN1C(=O)C(NC(=O)CC(C)C)(C(F)(F)F)C2=C1CC(C)(C)CC2=O (centres undefined),-5.1% (inactive),–
O=C1Nc2cc(Cl)c(Cl)cc2N(O)N1c1ccc(Cl)c(Cl)c1,22.5% (inactive),–
CC(C)OC(=O)CC12CN(C)CC(CC(=O)OC(C)C)(CN(C)C1)C2=O,–,2.51 µM (active)
Cc1sc(N)c(C(=O)c2cccc(C(F)(F)F)c2)c1C,-0.502% (inactive),–
O=C(c1ccc(F)cc1)C1CCN(CCCCc2ccccc2)CC1,–,0.0126 µM (active)
CCOc1ccc(OCC)c(-c2c(=O)n(OCc3ccc(C(C)(C)C)cc3)c3ccccc3[n+]2[O-])c1,-0.869% (inactive),–
CCCc1ncc(C[n+]2ccccc2C)c(N)n1,-3.66% [at 25.6 µM] (inactive),–
NC(=O)NC(=O)CSc1nnc(-c2ccco2)n1Cc1ccccc1,-6.49% (inactive),–
COc1ccc(COC(=O)N/N=C2/C[C@@H](O)[C@@H](O)[C@@H]3[C@H]4C(=O)N(c5ccc(F)cc5F)C(=O)[C@@H]4CC[C@H]23)cc1,-14.9% [at 11.4 µM] (inactive),–
FC(F)(F)c1ccccc1-c1ccc2ncnc(NC3CC3)c2c1,–,20 µM (active)

SMILES,"activity, negative = inhibition",AC50
CCNC(=O)C/C(C)=N/NC(=O)C12CC3CC(CC(C3)C1)C2,-13.3% (inactive),–
Cn1c(=O)c(-c2cc(F)cc(F)c2)nc2cnc(Oc3ccccc3)nc21,-4.71% (inactive),–
Cc1c(NC(=O)CN2CCN(c3ccccc3)CC2)c(=O)n(-c2ccccc2)n1C,2.48% (inactive),–
COc1cccc(-c2nccc(NCc3ccccc3)n2)c1,–,1 µM (active)
Cc1[nH]nc(-c2ccc(OCc3cnn(-c4ccccc4)c3)cc2O)c1Oc1ccc(F)cc1,–,7.08 µM (active)
Nc1nc2c(c(=O)[nH]1)CN(CCCN1CCOCC1)CN2,0.904% [at 11.4 µM] (inactive),–
N#Cc1c(-n2ccnc2)cccc1-n1ccnc1,–,6.31 µM (active)
O=C(O)CCC(=O)c1ccc2sc3ccccc3c2c1,-3.63% [at 11.4 µM] (inactive),–
COc1ncc2ncc(=O)n(Cc3ccc(F)cc3)c2n1,5.3% (inactive),–
O=C(Nc1c(C(=O)N2CCOCC2)cnn1-c1ccccc1)c1ccco1,10.7% (inactive),–
C/C(CCC(=O)OC[C@@H]1O[C@H](C#Cc2ccccc2)C=C[C@@H]1Oc1ccc(C)cc1)=N/O[C@@H](C)c1cn([C@H](CO)Cc2ccccc2)nn1,-5.83% [at 11.4 µM] (inactive) and -8.36% [at 11.4 µM] (inactive),–
COc1ccc(N2CCN(C(=S)Nc3cccc(C)c3)CC2)cc1,7.47% (inactive),–
C=CCOc1ccc2cccc(/C=N/NC(=O)c3cc4cc([N+](=O)[O-])ccc4s3)c2c1,-6.69% (inactive),–
O=c1c(CCc2ccccc2)nc2cnc(Oc3cccc(Cl)c3)nc2n1C[C@H]1CCCO1,-3.35% (inactive),–
O=C(Cc1ccccc1)Nc1ccccc1N1CCOCC1,-25.1% (inactive),–
CC1(C)CCC=[N+]1[O-],2.61% (inactive),–
Cn1c(=O)c2c(nc(N/N=C\c3ccccc3C(=O)O)n2C)n(C)c1=O,5.12% [at 11.4 µM] (inactive),–
COC(=O)C/C=C\[C@@H](C)[C@@H](/C=N\O[C@@H](C)c1cc(-c2c(C)cc(C)cc2C)no1)OC,-10.8% [at 11.4 µM] (inactive),–
COc1ccccc1CNc1nc(-c2cccc(C#N)c2)nc2ccccc12,–,10 µM (active)
Cc1ccc(S(=O)(=O)CC(O)CN2CCCC2=O)cc1 (centres undefined),-5.29% (inactive),–
